Measured values from PubChem BioAssay (EPA / NIEHS).
Active and inactive are the calls of the source. How the source made its calls: active means hit-call score of the fitted dose curve at least 0.9, where 1 is the maximum; inactive means score below 0.9.

Test: ATG_TA_CIS: Attagene CIS-FACTORIAL HepG2 Assay for human TA Basal Promoter (AID 2282964)
Details: HepG2 Attagene CIS-factorial TA basal promoter reporter; actives raise or lower the signal
Summary of the method: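 Multiplexed mRNA reporter assay, HepG2, 24 h. Reporter cDNA amplified, 6-FAM primer-extended, HpaI-cut, CE-sized; DMSO = negative control and baseline.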
In the case of CCOP(=O)(SC(C)CC)N1CCSC1=O (stereo unspecified), the outcome is reported as “inactive”. With CCCCOC(=O)[C@@H](C)Oc1ccc(Oc2ccc(C#N)cc2F)cc1 the outcome was “inactive”. With CC(=NC#N)N(C)Cc1ccc(Cl)nc1 the outcome was “inactive”. For CCc1cccc(C)c1N(C(=O)CCl)C(C)COC (stereo unspecified), the outcome was “inactive”. With COc1cc(OC)nc(Sc2cccc(Cl)c2C(=O)O)n1 the outcome was “inactive”. With CON=C(C(=O)OC)c1ccccc1CON=C(C)c1cccc(C(F)(F)F)c1 the outcome was “inactive”. For CC1=NNC(=O)N(/N=C/c2cccnc2)C1, the outcome was “inactive”. In the case of S=C1NCCN1, the outcome is reported as “inactive”. For CC(C)=CC1C(C(=O)OCN2C(=O)C3=C(CCCC3)C2=O)C1(C)C (stereo unspecified), the outcome was “inactive”. In the case of CC(C1CC1)C(O)(Cn1cncn1)c1ccc(Cl)cc1 (stereo unspecified), the outcome is reported as “inactive”. With C#CC(C)(C)NC(=O)c1cc(Cl)cc(Cl)c1 the outcome was “inactive”. In the case of CCC(=O)Nc1ccc(Cl)c(Cl)c1, the outcome is reported as “inactive”. In the case of O=C(O)c1cc(Oc2ccc(C(F)(F)F)cc2Cl)ccc1[N+](=O)[O-], the outcome is reported as “inactive”. With CCOP(=S)(OCC)SCCSCC the outcome was “inactive”. For CCc1cnc(C2=NC(C)(C(C)C)C(=O)N2)c(C(=O)O)c1 (stereo unspecified), the outcome was “inactive”. With CCOP(=S)(Oc1cnc(C(C)(C)C)nc1)OC(C)C (stereo unspecified) the outcome was “inactive”. For CCOP(=S)(OCC)OC(Cl)C(Cl)(Cl)Cl (stereo unspecified), the outcome was “inactive”. For CN(C)C(=O)Nc1cccc(C(F)(F)F)c1, the outcome was “inactive”. With CNC(=O)ON=C(C)SC the outcome was “inactive”. For CCCOc1nn(C(=O)NS(=O)(=O)c2ccccc2C(=O)OC)c(=O)n1C, the outcome was “inactive”. With CCOC(=O)COc1cc(-c2nn(C)c(OC(F)F)c2Cl)c(F)cc1Cl the outcome was “inactive”. With CCOP(=S)(OCC)Oc1ccc([N+](=O)[O-])cc1 the outcome was “inactive”. In the case of CC[C@H](C)[C@H]1O[C@]2(C=C[C@@H]1C)C[C@@H]1C[C@@H](C/C=C(\C)[C@@H](O[C@H]3C[C@H](OC)[C@@H](O[C@H]4C[C@H](OC)[C@@H](NC)[C@H](C)O4)[C@H](C)O3)[C@@H](C)/C=C/C=C3\CO[C@@H]4[C@H](O)C(C)=C[C@@H](C(=O)O1)[C@]34O)O2, the outcome is reported as “inactive”. With CN(C)[C@@H]1C(=O)C(C(N)=O)=C(O)[C@@]2(O)C(=O)C3=C(O)c4c(O)cccc4[C@@](C)(O)[C@H]3[C@H](O)[C@@H]12 the outcome was “inactive”. For CCNc1nc(Cl)nc(NC(C)(C)C#N)n1, the outcome was “inactive”. In the case of CC(C)[C@H](C(=O)O[C@H](C#N)c1cccc(Oc2ccccc2)c1)c1ccc(Cl)cc1, the outcome is reported as “inactive”. For CCOP(=S)(OCC)Oc1ccc2c(C)c(Cl)c(=O)oc2c1, the outcome was “inactive”. In the case of CSc1nc(NC(C)C)nc(NC(C)C)n1, the outcome is reported as “inactive”. In the case of COP(=O)(OC)SCn1c(=O)oc2cc(Cl)cnc21, the outcome is reported as “inactive”. With CN(C)NC(=O)CCC(=O)O the outcome was “inactive”. For Cc1nn(-c2cc(NS(C)(=O)=O)c(Cl)cc2Cl)c(=O)n1C(F)F, the outcome was “inactive”. For CCCCN(CC)c1c([N+](=O)[O-])cc(C(F)(F)F)cc1[N+](=O)[O-], the outcome was “inactive”. In the case of CCC(=NOC/C=C/Cl)C1=C(O)CC(C2CCOCC2)CC1=O (stereo unspecified), the outcome is reported as “inactive”. With C[N+]1(C)CCCCC1 the outcome was “inactive”. In the case of CNC(=O)ON=C(SC)C(=O)N(C)C, the outcome is reported as “inactive”. For COP(=O)(NC(C)=O)SC (stereo unspecified), the outcome was “inactive”.
